Where “and” joins values, the source holds several entries; their conditions need not be identical. Equal entries are not always repeated. Compounds without any hit were thinned out: in the full panel of roughly 83,000, 20% have a hit.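 Compound tested at a single concentration for 48 hours in 96-well plates; a percent growth value below 10 was scored as active.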 A number with no mark means an inactive call. Calls of active or inactive are those of the source.

In this experiment the test system is MDA-MB-468 breast. As to the kind of experiment: NCI-60 one-dose screen, 48 h (100 = growth as untreated, 0 = no growth, -100 = all killed). The following applies: 10 µM unless noted.

Take `COc1c(N2CC3CCCNC3C2)c(F)cc2c(=O)c(C(=O)N/N=C/c3ccccc3)cn(C3CC3)c12` (stereo not given): the growth was 83.7%.

`CCCCCC(=O)OCCC1CCCCC1`: the growth is 99%.

Take `CCc1ccc(Oc2cn[nH]c2-c2ccc(OCCc3ccc(F)cc3)cc2O)cc1`: the growth is 105%.

`COc1ccc(NC(=O)CCCCCCNC(=O)C(O)(O)C(F)(F)F)cc1`: the growth was 31.8%.

Turning to `O=C(N/N=C\c1cc(Cl)ccc1[N+](=O)[O-])c1ccco1`, the growth is 58.5%.

For the compound `Cc1ccc(NCCNCC(O)CO)c2c(=O)c3ccccc3sc12` (stereo not given), the growth was -46.4% (active).

For the compound `COc1cc(-c2cc(/C=C3\C(=O)Nc4ccc(Cl)cc43)[nH]n2)cc(OC)c1OC`, the growth is 67.7%.

`N/C(=N\c1nc2ccccc2s1)NC(=O)Nc1ccccc1`: the growth is 31.4%.

In the case of `CCOC(=O)c1cnn2c3ccccc3n(S(=O)(=O)c3ccc(OC)cc3)c12`, the growth is -12.1% (active).

Regarding `CCOC(=O)c1ccc2[nH]c(-c3ccccc3)cc(=O)c2c1`, the growth is 105%.

As for `COc1ccc(C2CC(c3ccc(OC)c(OC)c3)=NN2C(=O)c2cc(OC)c(OC)c(OC)c2)c(OC)c1` (stereo not given), the growth is 53.6%.

With `CCC(C)c1c(N)n(S(=O)(=O)c2ccc(C)cc2)oc1=O` (stereo not given), the growth is 109%.

`Cn1ccnc1C(=O)/C=C/c1ccc(NC(=O)Nc2ccc(Cl)cc2)cc1`: the growth was 43.9%.

Consider `COc1ccc2c(=O)cc(-c3ccccc3)[nH]c2c1`, for which the growth is 7.37% (active) and -4.48% (active).

Take `CN(C)CCNC(=O)c1ccc(-c2nc3ccc4[nH]ncc4c3c3c2C2CCC3C2)cc1` (stereo not given): the growth was 16.2%.
